The text below walks through data of PubChem BioAssay.

Results with a measured potency or affinity are listed apart. Results filed as inconclusive are left out. The source made the active and inactive calls.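 Rule for the calls: active = fitted half-maximal concentration for viability loss no higher than twice the top valid dose, in every repeat run; inconclusive = repeat runs disagree, flat partial loss, or poor curve fit; inactive = the rest.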

This assay can be described thus: cytotoxicity in IOSE-T80 ovarian epithelial cells, dose response, selectivity assay for PAX8 inhibitor project, cell-based, cherry-pick (AID 687032).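 Note: cells exposed to compound for 96 h before reading; 0% = neutral control wells and -100% = 2 µM mitoxantrone kill.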 The conditions noted are these: CellTiterGlo ATP luminescence, 96 h; series mostly up to 35 µM; activity change, negative = viability loss: at the top concentration. (In general: ATP-based viability assays read luminescence as a measure of living cells.)
As to `COc1ccc(S(=O)(=O)Nc2ccc3c(c2)C(=O)N([C@@H](C)CO)C[C@@H](C)[C@H](CN(C)Cc2ccc(C(F)(F)F)cc2)OCCCC[C@H](C)O3)cc1`, the “activity change, negative = viability loss” value is 10.2% (inactive).
The figure for `COc1cccc(C#Cc2ccc([C@H]3[C@@H](CO)N(C(=O)C4CCCCC4)[C@H]3C#N)cc2)c1` is 15.3% (inactive).
The figure for `C[C@H](CO)N1C[C@H](C)[C@@H](CN(C)Cc2ccc(C(F)(F)F)cc2)OCCCC[C@H](C)Oc2ccc(NS(=O)(=O)c3ccc(F)cc3)cc2C1=O` is 23% (inactive).
With `Cc1ccc(S(=O)(=O)Nc2ccc3c(c2)C(=O)N([C@H](C)CO)C[C@@H](C)[C@@H](CN(C)Cc2ccc(C(F)(F)F)cc2)OCCCC[C@H](C)O3)cc1` the figure was 13.9% (inactive); with `COc1ccc(S(=O)(=O)N(C)C[C@@H]2OCCCC[C@H](C)Oc3ccc(NS(=O)(=O)c4ccc(Cl)cc4)cc3C(=O)N([C@H](C)CO)C[C@@H]2C)cc1`, 17.2% (inactive); with `C[C@@H]1CCCCO[C@@H](CN(C)S(=O)(=O)c2ccccc2)[C@H](C)CN([C@H](C)CO)C(=O)c2cc(NC(=O)Nc3ccc(C(F)(F)F)cc3)ccc2O1`, 17% (inactive).
Regarding `C[C@@H]1CN([C@H](C)CO)C(=O)c2cc(NS(=O)(=O)c3ccccc3)ccc2O[C@@H](C)CCCCO[C@H]1CN(C)Cc1ccc(C(F)(F)F)cc1`, the “activity change, negative = viability loss” value was 13.1% (inactive).
With `COc1ccccc1C#Cc1ccc([C@H]2[C@H](C#N)N(C(=O)C3CC3)[C@H]2CO)cc1` the figure was 7.69% (inactive); with `C[C@H](CO)N1C[C@H](C)[C@@H](CN(C)Cc2ccc(C(F)(F)F)cc2)Oc2ccc(NS(=O)(=O)c3ccc(Cl)cc3)cc2CC1=O`, 15.3% (inactive).
The figure for `N#C[C@H]1[C@H](c2ccc(C#Cc3ccccc3F)cc2)[C@H](CO)N1C(=O)C1CCC1` is 7.89% (inactive); for `COc1ccccc1S(=O)(=O)N(C)C[C@H]1Oc2cc(C#CCC3CCCC3)ccc2S(=O)(=O)N([C@@H](C)CO)C[C@H]1C` it is 15.9% (inactive).
The figure for `COc1ccccc1C#Cc1ccc([C@H]2[C@H](C#N)N(C(=O)C3CCC3)[C@H]2CO)cc1` is 12.5% (inactive).
As for `C[C@@H]1CN([C@@H](C)CO)S(=O)(=O)c2ccc(C#Cc3ccccc3F)cc2O[C@H]1CN(C)C(=O)Cc1ccccc1`, the “activity change, negative = viability loss” value is 14.5% (inactive).
With `COc1ccc(S(=O)(=O)Nc2ccc3c(c2)C(=O)N([C@H](C)CO)C[C@H](C)[C@@H](CN(C)S(=O)(=O)c2ccc(Cl)cc2)OCCCC[C@H](C)O3)cc1` the figure was 1.82% (inactive).
The figure for `COc1ccc(CN(C)C[C@@H]2OCCCC[C@H](C)Oc3ccc(NC(=O)Nc4ccc(C(F)(F)F)cc4)cc3C(=O)N([C@@H](C)CO)C[C@H]2C)cc1` is 0.945% (inactive); for `NS(=O)(=O)c1ccc(CCN2C(=O)/C(=C\c3ccc(Cl)cc3)SC2=S)cc1` it is 18% (inactive).
The figure for `O=C(C[C@@H]1C[C@@H]2c3cc(NS(=O)(=O)c4ccc(F)cc4)ccc3O[C@@H]2[C@@H](CO)O1)NCc1ccc(Oc2ccccc2)cc1` is 17.2% (inactive); for `C[C@H](CO)N1C[C@H](C)[C@H](CN(C)Cc2ccc3c(c2)OCO3)OCCCC[C@H](C)Oc2ccc(NC(=O)Nc3ccc(C(F)(F)F)cc3)cc2C1=O` it is -2.75% (inactive); for `N#C[C@@H]1[C@@H](c2ccc(C#Cc3ccccc3F)cc2)[C@H](CO)N1C(=O)C1CCCCC1` it is 18% [at 30 µM] (inactive).
With `O=C(C[C@H]1C[C@@H]2c3cc(NS(=O)(=O)c4ccc(F)cc4)ccc3O[C@@H]2[C@@H](CO)O1)N1CCc2ccccc2C1`, the “activity change, negative = viability loss” value is 12.9% (inactive).
With `O=C1CN(S(=O)(=O)Cc2ccccc2)C[C@H]2[C@H](c3ccc(C#Cc4ccc(F)cc4)cc3)[C@H](CO)N12` the figure was 14.4% (inactive); with `CCCC#Cc1ccc([C@H]2[C@@H](C#N)N(C(=O)C3CCCCC3)[C@H]2CO)cc1`, 14.1% (inactive).
The figure for `C[C@H]1CCCCO[C@H](CN(C)S(=O)(=O)c2ccccc2)[C@@H](C)CN([C@@H](C)CO)C(=O)c2cc(NS(=O)(=O)c3ccc(Cl)cc3)ccc2O1` is 14.2% (inactive); for `C[C@H](CO)N1C[C@H](C)[C@H](CN(C)Cc2ccc(C(=O)Nc3ccccc3N)cc2)Oc2ccc(N(C)C)cc2C1=O` it is 21.4% (inactive); for `COc1cccc(C#Cc2ccc([C@H]3[C@@H](CO)N(C(=O)c4ccccn4)[C@H]3C#N)cc2)c1` it is 12% (inactive).
With `COc1cccc(-c2ccc(C3[C@@H]4CN(C(=O)C5CC5)C[C@H]3N4)cc2)c1` (stereo partly drawn) the figure was 6.62% (inactive).
With `Cc1ccc(S(=O)(=O)Nc2ccc3c(c2)C(=O)N([C@H](C)CO)C[C@@H](C)[C@H](CN(C)Cc2ccc(C(F)(F)F)cc2)OCCCC[C@H](C)O3)cc1`, the “activity change, negative = viability loss” value is 11.6% (inactive).
With `O=C(Nc1cccc(C(=O)O)c1)Nc1ccc2c(c1)OCO2` the figure was 4.96% (inactive).
